Only a selection was taken, and hits are over-represented in it overall.
KDM5B inh – KDM5B demethylase inhibition; KDM5B demethylase, FDH-coupled NADH fluorescence (FDH is formaldehyde dehydrogenase); Potency, µM (top dose mostly 57.7 µM), usual class: inhibitors; Q9UGL1; 220,000 compounds, 2.6% hits; active = well fitted inhibition curve with a large enough effect; also: 0% is about no effect; nearly all actives have a fitted effect of over 70% in size
Target sequence (Q9UGL1 whole entry, looked up): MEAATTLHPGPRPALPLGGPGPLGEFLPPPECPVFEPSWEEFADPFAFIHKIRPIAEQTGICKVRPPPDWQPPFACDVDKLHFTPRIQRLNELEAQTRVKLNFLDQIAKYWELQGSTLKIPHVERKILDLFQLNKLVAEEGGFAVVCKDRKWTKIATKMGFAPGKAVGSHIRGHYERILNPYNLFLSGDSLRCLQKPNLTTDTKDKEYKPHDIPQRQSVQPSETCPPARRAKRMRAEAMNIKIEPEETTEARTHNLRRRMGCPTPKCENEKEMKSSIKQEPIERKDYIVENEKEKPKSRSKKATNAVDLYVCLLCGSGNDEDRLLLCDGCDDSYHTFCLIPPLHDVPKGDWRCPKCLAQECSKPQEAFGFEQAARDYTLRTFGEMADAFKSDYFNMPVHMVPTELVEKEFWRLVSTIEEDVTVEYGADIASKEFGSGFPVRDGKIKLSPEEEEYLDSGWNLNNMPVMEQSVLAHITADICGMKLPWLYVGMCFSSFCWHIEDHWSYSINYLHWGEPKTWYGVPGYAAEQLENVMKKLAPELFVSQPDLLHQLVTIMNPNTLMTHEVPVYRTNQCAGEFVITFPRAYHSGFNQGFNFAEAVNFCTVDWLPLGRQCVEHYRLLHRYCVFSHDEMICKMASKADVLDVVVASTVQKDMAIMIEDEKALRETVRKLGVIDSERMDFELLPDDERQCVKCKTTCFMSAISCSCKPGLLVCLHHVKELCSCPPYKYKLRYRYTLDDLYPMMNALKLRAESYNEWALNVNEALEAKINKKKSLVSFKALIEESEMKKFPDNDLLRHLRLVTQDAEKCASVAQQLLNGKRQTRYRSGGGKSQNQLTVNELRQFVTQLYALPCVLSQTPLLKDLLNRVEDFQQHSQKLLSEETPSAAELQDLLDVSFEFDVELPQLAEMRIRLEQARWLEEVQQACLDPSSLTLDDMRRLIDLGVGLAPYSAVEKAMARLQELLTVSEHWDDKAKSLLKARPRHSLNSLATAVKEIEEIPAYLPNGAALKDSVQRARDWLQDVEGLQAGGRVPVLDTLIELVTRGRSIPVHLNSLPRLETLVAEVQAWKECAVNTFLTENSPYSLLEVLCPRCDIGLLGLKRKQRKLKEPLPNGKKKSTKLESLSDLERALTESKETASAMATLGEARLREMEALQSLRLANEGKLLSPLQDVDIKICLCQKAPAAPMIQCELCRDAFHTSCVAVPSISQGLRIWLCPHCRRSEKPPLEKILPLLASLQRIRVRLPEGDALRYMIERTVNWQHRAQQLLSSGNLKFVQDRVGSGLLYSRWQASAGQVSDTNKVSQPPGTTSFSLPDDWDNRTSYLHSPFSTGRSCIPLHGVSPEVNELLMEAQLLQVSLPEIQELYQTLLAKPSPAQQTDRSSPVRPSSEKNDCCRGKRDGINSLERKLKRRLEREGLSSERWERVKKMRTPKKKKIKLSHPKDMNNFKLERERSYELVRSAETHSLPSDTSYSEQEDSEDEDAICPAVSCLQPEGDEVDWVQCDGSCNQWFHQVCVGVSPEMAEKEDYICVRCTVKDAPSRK
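Measured: NADH fluorescence change, 30 min, RT. System: KDM5BΔAP 200 nM final, H3K4me3 peptide, α-KG, Fe(II), ascorbate, NAD⁺ plus FDH, pH 7.5 HEPES. Compounds: titrated, 10 min pre-incubation with enzyme.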
* marks the source's active call; other numbers are inactive results; i = inactive; ! = repeats disagree. Potency is read from the fitted curve at half-maximal effect.

SMILES	KDM5B inh
O=C(CCC1CCCN(S(=O)(=O)c2ccccc2F)C1)NCc1cccs1 (stereo not given)	i
Cn1ccnc1C(=O)N1CCCCCNC(=O)[C@H]2C[C@H](C(=O)N3CCc4ccccc4C3)C[C@H]21	i
Cc1noc(C)c1NC(=O)N1CCC(c2n[nH]c(=O)n2-c2ccccc2)CC1	i
O=S(=O)(Nc1ccc(-c2ccc(N3CCCCCC3)nn2)cc1)c1ccc(Cl)s1	i
Cc1ccc(NC(=O)C(C)N2CCc3ccccc3C2)cc1 (stereo not given)	i
CC(C)c1ccc(S(=O)(=O)c2nnn3c2nc(N2CCCC2)c2sccc23)cc1	i
COc1ccc(C(=O)O)cc1S(=O)(=O)NCC(=O)O	i
CC(C)CCn1c(SCc2ccc(F)cc2)nc2c1c(=O)[nH]c(=O)n2C	i
O=C1N(C2CCOCC2)CCCC12CCN(c1ccc(Cl)cn1)C2 (stereo not given)	28µM*
CCOC(=O)c1ccc(NC(=O)Cn2c(N3CCc4ccccc4C3)nc(C)cc2=O)cc1	i
Cc1ccc(C(=O)N2CCc3nc(OCC4CC4)ccc3C2)cn1	i
Cc1c(C(=O)NCC(C)C)nnn1-c1ccc(Br)cc1	i
CCc1noc(-c2cccn3c(CNC(=O)c4cccc(OC)c4)nnc23)n1	22µM*
CC(=O)Nc1ccc(CN2CCn3c(nnc3C3CCNCC3)C2)cc1	13µM*
COCCN1C(=O)[C@@H]2C[C@@H](CN2Cc2ccc(Cl)cc2)Oc2ccccc21	i
O=C1CCN(C2CCN(Cc3nc(COc4ccccc4)no3)CC2)CCN1	i
CCN(CC)S(=O)(=O)c1ccc(N(C)C)c(NS(=O)(=O)c2cccs2)c1	i
O=C1[C@@H]2C[C@@H](CN2Cc2ccc(F)c(F)c2)Oc2ccccc2N1Cc1ccccn1	i
Cc1cccc(OCC(=O)N2CCCN(c3cc(-c4ccc(Cl)cc4)[nH]n3)CC2)c1	14µM*
COc1ccccc1OCc1nnc(C(=O)N2CCC[C@@H]2C(c2ccccc2)c2ccccc2)n1-c1ccccc1	i
O=C(O)CCn1ncc2cc(OCC3CCN(C(=O)CCC(F)(F)F)CC3)ccc21	i
COc1ccc(C(=O)N2CCCN(c3cc(-c4ccc(C)c(C)c4)[nH]n3)CC2)cc1OC	i
Cc1ccc(C(=O)OC(C)C(=O)Nc2ccc3c(c2)OCO3)cc1O (stereo not given)	i
O=C(Cc1ccc(Cl)cc1)NC1CCN(c2cc(-c3cccs3)[nH]n2)C1 (stereo not given)	8.9µM*
Cc1ccc(-c2cc3c(=O)n(CCNC(=O)c4ccc(F)cc4)ccn3n2)c(C)c1	i
SMILES	KDM5B inh
Cn1cccc1CN[C@H]1[C@H](O)[C@@H](N2CCCC2)[C@@H]2OC[C@H]1O2	25µM*
N#Cc1nc(COc2cccc(Cl)c2)oc1NCc1ccc2c(c1)OCO2	i
N#Cc1cc(C(=O)c2cc(Cl)ccc2O)cn(C2CCCCC2)c1=O	i
CN1Cc2cccn2CC1CNC(=O)c1ccco1 (stereo not given)	28µM*
CCCC(=O)NC(C)C(=O)N1CCN(c2ccccn2)CC1 (stereo not given)	25µM*
CC1=C(C(=O)Nc2cc(C)on2)C(c2c(Cl)cccc2Cl)NC(=O)N1C (stereo not given)	i
CC(=O)c1ccc(NC(=O)[C@H](C(C)C)n2nnc3ccccc3c2=O)cc1	i
COc1ccc(NC(=O)C(C)C)cc1Cl	i
Cc1c(CC(=O)NCc2cccnc2)c2c(n1CC(C)C)CC(C)(C)CC2=O	i
CSCc1ccc(C(=O)NCc2ccccc2)o1	i
COc1ccccc1/C=C/c1nc(C#N)c(NCc2ccc3c(c2)OCO3)o1	i
c1cc2nncn2nc1NC1CCCCC1	i
Cc1cc(=O)n(CC(=O)NCc2ccc(F)cc2)c(N2CCc3ccccc3C2)n1	i
CC(C)(C)c1ccc(C2CC2C(=O)N/N=C/c2ccc(Cl)cc2)cc1 (stereo not given)	i
COc1ccc(-c2nnc([C@H]3CCN(Cc4ncc[nH]4)C3)o2)cc1	35µM*
N#Cc1ccc(OCCOC(=O)c2ccc(COc3ccccc3)o2)cc1	i
COC(=O)c1ccc(OC(=O)c2cc(OC)cc(OC)c2)cc1	i
CCn1c(SCC(=O)O)nc2c(=O)n(C)c(=O)n(C)c21	i
Cc1cc(=O)n(CC(=O)NC(C)C)c(N2CCc3ccccc3C2)n1	i
N#Cc1c(SCC(=O)N2CCOCC2)nc(N2CCCCC2)c2c1CCCC2	i
CCn1ccnc1CN1CCCC12CCN(c1ccc(C(F)(F)F)cn1)CC2	20µM*
CC(C)(C)CCN1CC(Oc2cccc(C(=O)N3CCOCC3)c2)C1	i
COc1ccc(NC(=O)Cn2nc3c(cc2=O)CCCCC3)cn1	i
COc1ncccc1-c1cc2c(nc1-c1ccccc1)nc(C(=O)NCCN(C)C)n2C	16µM*
CCOCCCNC(=O)c1cc(C2CC2)nc2ccccc12	i
SMILES	KDM5B inh
COc1ccc(CNC(=O)C2Cc3ccccc3S2)cc1OC (stereo not given)	i
CS(=O)(=O)Nc1ccc(NC(=O)Cc2ccc3c(c2)CCC3)cc1	i
O=[N+]([O-])c1cc(Nc2ccccc2)c(/C=N/Nc2ccccc2)c([N+](=O)[O-])c1	i
CSc1nc2ccccc2c(=O)n1CC(=O)c1cc(C)c(C)cc1C	i
Cc1c(C(=O)Nc2nccs2)nnn1-c1cccc(C(F)(F)F)c1	i
COc1ccc(-c2noc(C(=O)N3CCCC3)c2[C@H](C)O)cc1	i
CC(C)(CNC(=O)C1CC1)CNC(=O)C1CC1	i
COc1ncccc1-c1cc2[nH]ccc2c(C(=O)NCc2c(C)cc(C)[nH]c2=O)n1	i
Cc1noc(C)c1[S+](=O)([O-])N1CCCC2(COc3ccccc3C(=O)N2)C1 (stereo not given)	25µM*
CC1=CCC2C(C)(C)CCCC2(C)C1CC/C(C)=C/CC/C(C)=N/O (stereo not given)	i
CCc1ccc(N2CC(c3noc(-c4cnccn4)n3)CC2=O)cc1 (stereo not given)	i
CCC(=O)Nc1cccc(C(C)C)c1	i
Cc1ccccc1Cn1ccc(NC(=O)C2=CC(c3ccc(F)cc3)=NS(=O)(=O)N2C)n1	i
O=C(Nc1ccc2[nH]ccc2c1)c1ccc(-c2ncc3cnc(C4=CCOCC4)cn23)cc1	i
O=C(NCCc1ccc(Cl)cc1)c1nc(-c2ccc(Cl)cc2Cl)c2cnccn12	56µM*
CN(C)C(=O)N1CCC2(CC1)CN(C(=O)c1ccnc(N)c1)Cc1ccccc1O2	79µM*
Cc1oc(-c2ccccc2)nc1CSCC(=O)Nc1ccc(F)c(F)c1	i
CC(C)c1ccc(CC(=O)N2CCCc3ncc(C(=O)Nc4cccc(C(F)(F)F)c4)cc32)cc1	25µM*
COc1nc2nc(CCc3ccccc3)n(C)c2cc1-c1ccnc(C)c1	40µM*
CC(C)OC(=O)c1ccc(Cl)c(N)c1	i
Cn1c(=O)c(=O)n(C)c2cc(C(=O)NCc3ccccc3Cl)ccc21	i
COCCCNC(=O)c1cnc2n[nH]c(-c3ccccc3)c2n1	i
CN(CC(=O)NCc1nc(-c2ccccc2Cl)no1)S(=O)(=O)c1ccc2ccccc2c1	i
COCCNC(=O)c1cc(C2CC2)nc2c1c(C1CCNC1)nn2C (stereo not given)	89µM*
COc1ccc(Cc2ncc3c(n2)CN(C(=O)c2ccc(F)c(C)c2)C3)cc1	i
O=C(CCc1ccccc1)NCc1nnc2ccc(-c3ccccc3)nn12	28µM*
COc1ccccc1CNC(=O)COC(=O)c1nn(CC(C)C)c(=O)c2ccccc12	i
Cc1ccc(OCC(=O)NC2=NCCS2)cc1C	i
CCOc1cc(=O)n2c(c1C(=O)Nc1cc(C)ccc1F)CCCC2	i

Source: PubChem BioAssay
